Measurements taken from PubChem BioAssay (EPA / NIEHS).
The source made the active and inactive calls. Rule for the calls: active = hit-call score of the fitted dose curve at least 0.9, where 1 is the maximum; inactive = score below 0.9.

Assay: BSK_4H_SRB: Viability Assessment in the BioMAP Diversity Plus: 4H Assay (AID 2283027);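 note: cells exposed to compound for 24 h before staining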;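 for AC50: curves fitted both ways versus DMSO so AC50 may be loss or gain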
Conditions: primary human endothelial cells (HUVEC)
Method in brief: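 Human umbilical vein endothelial cells, 24 h after chemical dosing; total protein measured by 0.1% sulforhodamine B staining after 10% TCA fixation, read at 560 nm. Bidirectional fitting against DMSO.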
For CCOC(=O)COc1ccc2c(c1)CC(NCC(O)c1cccc(Cl)c1)CC2 (centres undefined), the AC50 was 28.1 µM (active). In the case of O=C1OC(=O)C2C3C=CC(C3)C12 (centres undefined), the outcome is reported as “inactive”. In the case of O=P(OC(CCl)CCl)(OC(CCl)CCl)OC(CCl)CCl, the outcome is reported as “inactive”. For CCCCCCCCCCCCCCCO, the AC50 was 36.1 µM (active). In the case of COCCOCCOCCOC, the outcome is reported as “inactive”. For CC(C)=CCCC(C)CCO (centres undefined), the outcome was “inactive”. With C1=CCCC=CCCC=CCC1 the outcome was “inactive”. For CC[C@H]1CC[C@H](NCc2cc3c(cc2OC)[C@H]2C[C@H]2C(=O)N3C)[C@H](c2ccccc2)N1, the outcome was “inactive”. For O=C(CCCCCCCCc1cccnc1)N1CCC(C=C(c2ccccc2)c2ccccc2)CC1, the AC50 was 13.1 µM (active). In the case of CC(C)(O)c1coc(S(=O)(=O)NC(=O)Nc2c3c(cc4c2CCC4)CCC3)c1, the outcome is reported as “inactive”. With CCN(C(=O)c1cc(C)cc(OC[C@H](C)Nc2ccncc2)c1)C(C)C the outcome was “inactive”. With Cc1ccc(S(=O)(=O)O)cc1C the outcome was “inactive”. For CNS(=O)(=O)c1cc(C(=O)N2CCC(CCN3C4CCC3CC(n3c(C)nc5ccccc53)C4)(c3cccc(F)c3)CC2)c(Cl)cc1F (centres undefined), the AC50 was 11.8 µM (active). With CCCCC(CC)COC(=O)CCCCCCCCC(=O)OCC(CC)CCCC (centres undefined) the outcome was “inactive”. With O=C(NS(=O)(=O)/C=C/c1ccccc1)c1ccc(F)cc1Cl the outcome was “inactive”. For CCOc1cccc(-n2cc(C(=O)N3CCN(c4cc(C(=O)O)c5ccccc5c4)CC3)nc2-c2ccc(C)cc2)c1, the AC50 was 13.7 µM (active). For O=C(OC[C@H]1O[C@@H](OC(=O)c2cc(O)c(O)c(OC(=O)c3cc(O)c(O)c(O)c3)c2)[C@H](OC(=O)c2cc(O)c(O)c(OC(=O)c3cc(O)c(O)c(O)c3)c2)[C@@H](OC(=O)c2cc(O)c(O)c(OC(=O)c3cc(O)c(O)c(O)c3)c2)[C@@H]1OC(=O)c1cc(O)c(O)c(OC(=O)c2cc(O)c(O)c(O)c2)c1)c1cc(O)c(O)c(OC(=O)c2cc(O)c(O)c(O)c2)c1, the outcome was “inactive”. With COCCOc1cc2cc(C(=O)NC3CCN(C(C)C)CC3)n(CC(=O)Nc3ccc(Cl)cn3)c2cn1 the outcome was “inactive”. With CCc1cc(SCc2sc(-c3ccc(C(F)(F)F)cc3)nc2CN2CCN(c3ccc(OC)cc3)CC2)ccc1OCC(=O)O the AC50 was 11.8 µM (active). With CCCCCCCCO the outcome was “inactive”. With CC(C)CCCCCCOC(=O)c1ccc(C(=O)OCCCCCCC(C)C)c(C(=O)OCCCCCCC(C)C)c1 the outcome was “inactive”. For Nc1nc2ncc(CNc3ccc(C(=O)N[C@@H](CCC(=O)O)C(=O)O)cc3)nc2c(=O)[nH]1, the outcome was “inactive”. For Cn1c(=O)cc(Oc2ccc(F)cc2F)c2cnc(NCC(C)(C)O)nc21, the outcome was “inactive”. In the case of CC(=O)OCCC(C)C, the outcome is reported as “inactive”. In the case of COC(=O)CC(=O)OC, the outcome is reported as “inactive”. In the case of Cc1c(-c2cccnc2)c2ccccc2n1CCCCC(=O)O, the outcome is reported as “inactive”. For Nc1cccc(N)c1, the outcome was “inactive”. In the case of CC[C@H](C)C(=O)O[C@H]1C[C@@H](C)C=C2C=C[C@H](C)[C@H](CC[C@@H]3C[C@@H](O)CC(=O)O3)[C@H]21, the AC50 is reported as 19.9 µM (active). For COC(=O)c1ccccc1O, the outcome was “inactive”. With CC[C@H]1OC(=O)[C@H](C)[C@@H](O[C@H]2C[C@@](C)(OC)[C@@H](O)[C@H](C)O2)[C@H](C)[C@@H](O[C@@H]2O[C@H](C)C[C@H](N(C)C)[C@H]2O)[C@](C)(O)C[C@@H](C)C(=O)[C@H](C)[C@@H](O)[C@]1(C)O the outcome was “inactive”.

Assay: BSK_BE3C_SRB: Viability Assessment in the BioMAP Diversity Plus: BE3C Assay (AID 2283028);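 for AC50: fitted both ways so AC50 may mark signal gain or loss versus DMSO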
Conditions: primary human bronchial epithelial cells
Method in brief: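 Cytotoxicity read-out: SRB (0.1%) staining of TCA-fixed (10%) human lung bronchial epithelial cells, absorbance 560 nm, 24 h post-dosing. Curves fitted both directions relative to DMSO.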
In the case of CCOC(=O)COc1ccc2c(c1)CC(NCC(O)c1cccc(Cl)c1)CC2 (centres undefined), the outcome is reported as “inactive”. In the case of O=C1OC(=O)C2C3C=CC(C3)C12 (centres undefined), the outcome is reported as “inactive”. In the case of O=P(OC(CCl)CCl)(OC(CCl)CCl)OC(CCl)CCl, the outcome is reported as “inactive”. With CCCCCCCCCCCCCCCO the outcome was “inactive”. For COCCOCCOCCOC, the outcome was “inactive”. For CC(C)=CCCC(C)CCO (centres undefined), the outcome was “inactive”. With C1=CCCC=CCCC=CCC1 the outcome was “inactive”. With CC[C@H]1CC[C@H](NCc2cc3c(cc2OC)[C@H]2C[C@H]2C(=O)N3C)[C@H](c2ccccc2)N1 the outcome was “inactive”. In the case of O=C(CCCCCCCCc1cccnc1)N1CCC(C=C(c2ccccc2)c2ccccc2)CC1, the AC50 is reported as 34.2 µM (active). In the case of CC(C)(O)c1coc(S(=O)(=O)NC(=O)Nc2c3c(cc4c2CCC4)CCC3)c1, the outcome is reported as “inactive”. For CCN(C(=O)c1cc(C)cc(OC[C@H](C)Nc2ccncc2)c1)C(C)C, the outcome was “inactive”. With Cc1ccc(S(=O)(=O)O)cc1C the outcome was “inactive”. For CNS(=O)(=O)c1cc(C(=O)N2CCC(CCN3C4CCC3CC(n3c(C)nc5ccccc53)C4)(c3cccc(F)c3)CC2)c(Cl)cc1F (centres undefined), the outcome was “inactive”. In the case of CCCCC(CC)COC(=O)CCCCCCCCC(=O)OCC(CC)CCCC (centres undefined), the outcome is reported as “inactive”. With O=C(NS(=O)(=O)/C=C/c1ccccc1)c1ccc(F)cc1Cl the outcome was “inactive”. For CCOc1cccc(-n2cc(C(=O)N3CCN(c4cc(C(=O)O)c5ccccc5c4)CC3)nc2-c2ccc(C)cc2)c1, the AC50 was 31.3 µM (active). For O=C(OC[C@H]1O[C@@H](OC(=O)c2cc(O)c(O)c(OC(=O)c3cc(O)c(O)c(O)c3)c2)[C@H](OC(=O)c2cc(O)c(O)c(OC(=O)c3cc(O)c(O)c(O)c3)c2)[C@@H](OC(=O)c2cc(O)c(O)c(OC(=O)c3cc(O)c(O)c(O)c3)c2)[C@@H]1OC(=O)c1cc(O)c(O)c(OC(=O)c2cc(O)c(O)c(O)c2)c1)c1cc(O)c(O)c(OC(=O)c2cc(O)c(O)c(O)c2)c1, the outcome was “inactive”. For COCCOc1cc2cc(C(=O)NC3CCN(C(C)C)CC3)n(CC(=O)Nc3ccc(Cl)cn3)c2cn1, the outcome was “inactive”. In the case of CCc1cc(SCc2sc(-c3ccc(C(F)(F)F)cc3)nc2CN2CCN(c3ccc(OC)cc3)CC2)ccc1OCC(=O)O, the AC50 is reported as 5.19 µM (active). With CCCCCCCCO the outcome was “inactive”. In the case of CC(C)CCCCCCOC(=O)c1ccc(C(=O)OCCCCCCC(C)C)c(C(=O)OCCCCCCC(C)C)c1, the outcome is reported as “inactive”. For Nc1nc2ncc(CNc3ccc(C(=O)N[C@@H](CCC(=O)O)C(=O)O)cc3)nc2c(=O)[nH]1, the outcome was “inactive”. For Cn1c(=O)cc(Oc2ccc(F)cc2F)c2cnc(NCC(C)(C)O)nc21, the outcome was “inactive”. With CC(=O)OCCC(C)C the outcome was “inactive”. With COC(=O)CC(=O)OC the outcome was “inactive”. With Cc1c(-c2cccnc2)c2ccccc2n1CCCCC(=O)O the outcome was “inactive”. In the case of Nc1cccc(N)c1, the outcome is reported as “inactive”. In the case of COC(=O)c1ccccc1O, the outcome is reported as “inactive”. In the case of CC[C@H]1OC(=O)[C@H](C)[C@@H](O[C@H]2C[C@@](C)(OC)[C@@H](O)[C@H](C)O2)[C@H](C)[C@@H](O[C@@H]2O[C@H](C)C[C@H](N(C)C)[C@H]2O)[C@](C)(O)C[C@@H](C)C(=O)[C@H](C)[C@@H](O)[C@]1(C)O, the outcome is reported as “inactive”.
